# Results published in the supplement of paper PMC8975748.
# Counter-ions that a name gives are not always drawn.
# System: Saccharomyces cerevisiae BY4741 SeMeCo community
# Experiment: z-score of subpopulation abundance vs DMSO median, subpopulation auxotrophic for HUM; higher = larger share of this subpopulation than in DMSO controls
# Conditions: 10 µM; 24 h; SM minimal medium; subpopulation (auxotrophy): HUM
# Protocol: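 Fluorescent four-plasmid SeMeCo (self-establishing metabolically cooperating S. cerevisiae BY4741 community; plasmids pH-mRuby2, pL-mWasabi, pU-eCFP, pM-TagRFP657) was grown 24 h in minimal SM medium with each Selleck FDA-approved drug at 10 µM in 384-well plates. Cells were fixed and imaged by high-content confocal microscopy. For each auxotrophic subpopulation (and the prototroph), a z-score gives the deviation from the DMSO vehicle-control population median.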
row,Compound,z-score of subpopulation abundance
1,C[C@H]1NCc2cc(-c3ccc4c(=O)c(C(=O)O)cn(C5CC5)c4c3OC(F)F)ccc21 [Garenoxacin],0.84
2,Nc1ccc(S(N)(=O)=O)cc1 [Sulfanilamide],0.6
3,NS(=O)(=O)Cc1noc2ccccc12 [Zonisamide],0.45
4,Cc1cc(C)nc(O)n1.O=C(Nc1ccc([N+](=O)[O-])cc1)Nc1ccc([N+](=O)[O-])cc1 [Nicarbazin],-0.86
5,COc1ccc2cc([C@H](C)C(=O)O)ccc2c1 [Naproxen],-1.97
6,Cc1cnc(NC(=O)C2=C(O)c3ccccc3S(=O)(=O)N2C)s1 [Meloxicam],-0.88
7,Cc1cccc(C#Cc2ccccc2)n1,-0.32
8,CN1[C@@H]2CC[C@H]1C[C@@H](OC(=O)c1c[nH]c3ccccc13)C2 [Tropisetron],0.95
9,Oc1ccc([C@H]2COc3cc(O)ccc3C2)cc1 [Equol],-0.27
10,N=C(N)NC(=O)c1nc(Cl)c(N)nc1N [Amiloride HCl],-1.69
11,C[C@H]1O[C@@H](O[C@H]2[C@@H](O)C[C@H](O[C@H]3[C@@H](O)C[C@H](O[C@H]4CC[C@@]5(C)[C@H](CC[C@@H]6[C@@H]5C[C@@H](O)[C@]5(C)[C@@H](C7=CC(=O)OC7)CC[C@]65O)C4)O[C@@H]3C)O[C@@H]2C)C[C@H](O)[C@@H]1O [Digoxin],-0.77
12,COc1cc(C(C)=O)ccc1OCCCN1CCC(c2noc3cc(F)ccc23)CC1 [Iloperidone],-0.98
13,C#C[C@]1(O)CC[C@H]2[C@@H]3CCc4cc(OC)ccc4[C@H]3CC[C@@]21C [Mestranol],-0.58
14,Clc1ccc(COC(Cn2ccnc2)c2ccc(Cl)cc2Cl)cc1 (stereo not given) [Econazole nitrate],6.6
15,Cc1cc(-n2c(=O)[nH]c(=O)n(C)c2=O)ccc1Oc1ccc(SC(F)(F)F)cc1 [Toltrazuril],-0.45
16,CCC(C)(C)C(=O)O[C@H]1C[C@@H](C)C=C2C=C[C@H](C)[C@H](CC[C@@H]3C[C@@H](O)CC(=O)O3)[C@H]21 [Simvastatin],1.9
17,CO[C@@H]1[C@H](OC(=O)/C=C/C=C/C=C/C=C/C(=O)O)CC[C@]2(CO2)[C@H]1[C@@]1(C)O[C@@H]1CC=C(C)C [Fumagillin],0.96
18,CCCCCCCN(CC)CCCC(O)c1ccc(NS(C)(=O)=O)cc1 (stereo not given) [Ibutilide Fumarate],0.49
19,CCCCCOc1ccc(-c2cc(-c3ccc(C(=O)N[C@H]4C[C@@H](O)[C@@H](O)NC(=O)[C@@H]5[C@@H](O)[C@@H](C)CN5C(=O)[C@H]([C@H](O)CC(N)=O)NC(=O)[C@H]([C@H](O)[C@@H](O)c5ccc(O)c(OS(=O)(=O)O)c5)NC(=O)[C@@H]5C[C@@H](O)CN5C(=O)[C@H]([C@@H](C)O)NC4=O)cc3)no2)cc1 [Micafungin Sodium],13.9
20,Nc1nc(O)c2ncn(CCC(CO)CO)c2n1 [Penciclovir],0.59

row,Compound,z-score of subpopulation abundance
1,CC(C)n1c(/C=C/C(O)CC(O)CC(=O)O)c(-c2ccc(F)cc2)c2ccccc21 (stereo not given) [Fluvastatin Sodium],12.8
2,O=C(O[C@H]1CN2CCC1CC2)N1CCc2ccccc2[C@@H]1c1ccccc1 [Solifenacin succinate],0.3
3,Cc1cccc(C)c1NC(=O)C1CCCCN1C (stereo not given) [Mepivacaine],-0.62
4,COC(=O)C1=C(C)NC(C)=C(C(=O)OC(C)(C)CN(C)CCC(c2ccccc2)c2ccccc2)C1c1cccc([N+](=O)[O-])c1 (stereo not given) [Lercanidipine hydrochloride],0.37
5,Cc1nnc(SCC2=C(C(=O)O)N3C(=O)[C@@H](NC(=O)Cn4cc(Cl)c(=O)c(Cl)c4)[C@H]3SC2)s1 [Cefazedone],0.05
6,CC(=O)NO [Acetohydroxamic acid],0.08
7,CCc1nn(CCCN2CCN(c3cccc(Cl)c3)CC2)c(=O)n1CCOc1ccccc1 [Nefazodone hydrochloride],-0.23
8,Cc1ncc([N+](=O)[O-])n1CCOC(=O)c1ccccc1 [Metronidazole Benzoate],-0.37
9,CN(C)CCc1c[nH]c2ccc(CS(=O)(=O)N3CCCC3)cc12 [Almotriptan Malate],-0.91
10,Cc1nc(NC(=O)N2CCC[C@H]2C(N)=O)sc1-c1ccnc(C(C)(C)C(F)(F)F)c1 [Alpelisib (BYL719)],0.48
11,C[C@@H](O)[C@H]1C(=O)N2C(C(=O)[O-])=C(SC3Cn4cnc[n+]4C3)[C@H](C)[C@H]12 (stereo not given in full) [Biapenem],-0.24
12,CCN(CC)CCOC(=O)c1ccc(N)cc1 [Procaine HCl],-1.23
13,CC[C@H](c1ccc(O)cc1)[C@@H](CC)c1ccc(O)cc1 [Hexestrol],-0.88
14,CCC(=O)NS(=O)(=O)c1ccc(-c2c(-c3ccccc3)noc2C)cc1 [Parecoxib Sodium],1.38
15,OCCOc1ccc(/C(=C(/CCCl)c2ccccc2)c2ccccc2)cc1 [Ospemifene],-0.62
16,CC/C=C(\C(=O)N[C@@H]1C(=O)N2C(C(=O)OCOC(=O)C(C)(C)C)=C(COC(N)=O)CS[C@H]12)c1csc(N)n1 [Cefcapene Pivoxil Hydrochloride],1.18
17,OC(CCCN1CCCCC1)(c1ccccc1)c1ccccc1 [Diphenidol HCl],0.78
18,CN1CCN(C2=Nc3ccccc3Oc3ccc(Cl)cc32)CC1 [Loxapine Succinate],-0.1
19,NC(=NCCCCCCN=C(N)N=C(N)Nc1ccc(Cl)cc1)N=C(N)Nc1ccc(Cl)cc1 [Chlorhexidine?2HCl],-0.7
20,CC(NCCC(c1ccccc1)c1ccccc1)c1ccccc1 (stereo not given) [Fendiline hydrochloride],-0.72
